From ChEMBL document CHEMBL3988442, “University of Dundee, Small-Polar-MMV Screening Library” (2021)
The whole screen tested about 48,000 compounds, of which about 13,000 (27%) showed an effect of 50% or more. This is one part of the list.

test system: Wolbachia pipientis; test: Anti-Wolbachia Cell-Based Screen; format: functional; set-up: scale not given: in the data most compounds retested in dose-response had high values; conditions: 5 µM

| Compound | Percent Effect [%] |
| --- | --- |
| O=C(C1CCOCC1)N1CCC2(CC1)CC(Oc1ccccc1)CO2 (stereo not drawn) | 2.022 |
| O=C(c1ccnnc1)N1CCC2(CC1)CCN(C(=O)c1cccnc1)C2 | 96.42 |
| CC(=O)N1C[C@@H]2C(=O)N(C)C3(CCN(C(=O)C(C)C)CC3)[C@@H]2C1 | -11.94 |
| CCOC(=O)C1CC2(CCCCC2)N2CCC(=O)N12 (stereo not drawn) | 121.9 |
| CCc1nc(CNC(C)(CO)C2CCCCC2)no1 (stereo not drawn) | 105.4 |
| CC1CCN(C(=O)CN2CCC(c3n[nH]c(C4CC4)n3)CC2)CC1 | -23.79 |
| CC(O)CC(C)(C)CNS(=O)(=O)c1cccc(Cl)c1C#N (stereo not drawn) | -3.91 |
| Cc1csc(C2CCCCN2C(=O)c2cc(C(C)C)[nH]n2)n1 (stereo not drawn) | 109.6 |
| CCN1CC[C@@H]2OC[C@H](C(=O)NCc3cccs3)C[C@@H]2C1 | 91.2 |
| Cc1cc(CN2C[C@@H](C)[C@@]3(CCN(CC(=O)N(C)C)C3=O)C2)oc1C.O=C(O)C(F)(F)F | 15.48 |
| Cc1nn(C)cc1CCC(=O)N1CCCC(n2cncn2)C1 (stereo not drawn) | -0.08809 |
| CS(=O)(=O)NC[C@]12COC[C@H]1CN(C(=O)CCc1ccccc1)C2 | -0.4913 |
| CCc1cc(O)n2nc(C3CCCN3C(=O)c3ccccn3)cc2n1 (stereo not drawn) | 131.2 |
| CN(C)C(=O)COC[C@]12COC[C@H]1CN(C1CCCC1)C2.O=C(O)C(F)(F)F | 91.16 |
| COc1cccc(S(=O)(=O)NC2CNC(=O)C2)c1 (stereo not drawn) | 1.379 |
| Oc1ccccc1CN1C[C@H](O)C[C@H]1c1nc(Cc2ccccc2)no1 | 2.62 |
| Cn1cc(C(=O)NCCCN2CCCCCC2=O)c(-c2cccnc2)n1 | -24.83 |
| O=C(NCC1(c2ccc(F)cc2)CC1)N1CCC2(CCOC2)C1 (stereo not drawn) | -4.934 |
| CC(OCC(F)(F)F)C(=O)NCCN(C)C (stereo not drawn) | -5.396 |
| COc1ccc(C(CN2CCN(C)CC2)Nc2ncccn2)cc1 (stereo not drawn) | -1.255 |
| COc1cccc(-n2nnc(C(=O)N3CCN(C)CC3C)c2C)c1 (stereo not drawn) | 13.25 |
| NC(=O)CN1CCC(C(=O)NCCc2nc(-c3ccccc3)cs2)CC1 | 3.799 |
| CC1CCN(C(=O)c2cn(-c3ccc(C(F)(F)F)cn3)nn2)CC1 | -7.014 |
| O=C(O)C(F)(F)F.O=C([C@H]1COC[C@H]2CN(C3CCOCC3)C[C@H]21)N1CCC(F)CC1 | -1.372 |
| CN(C(=O)c1ccc(Cl)cn1)c1ccccc1S(C)(=O)=O | -14.63 |

| Compound | Percent Effect [%] |
| --- | --- |
| CCN1CCN(C(=O)c2ccnc(N(C)C)c2)CC1 | -10.63 |
| CCc1ccc(CN2CCC(CNS(=O)(=O)C3CC3)C2)nc1 (stereo not drawn) | -5.185 |
| CCc1ccc(C(=O)N(CC)Cc2ccoc2)cc1S(C)(=O)=O | 18.17 |
| CC(C)c1nnc(CNC2CCCN(Cc3noc(C4CC4)n3)C2)o1 (stereo not drawn) | 144.7 |
| CC(C)Cc1noc(CN2CCC(C(=O)NCC3CCCO3)CC2)n1 (stereo not drawn) | 11.96 |
| Cc1ccccc1CN(CC(=O)O)C(=O)COCC1CC1 | -13.15 |
| Cc1cc(C)c(CNC(=O)NCC(O)COc2ccccc2)c(=O)[nH]1 (stereo not drawn) | -7.857 |
| O=C(C1CN(Cc2ccsc2)Cc2ccnn2C1)N1CCCC1.O=C(O)C(F)(F)F.O=C(O)C(F)(F)F (stereo not drawn) | 5.087 |
| Cc1ccc2[nH]c(=O)cc(C(=O)N[C@@H]3C[C@@H](CO)N(C)C3)c2c1 | 108.3 |
| CCCN1CCc2nc(SCc3ccc(F)cc3)[nH]c(=O)c2C1 | 101.4 |
| CC(=O)NC1CCCN(C(=O)Nc2nnc(C(C)C)s2)C1 (stereo not drawn) | -25.39 |
| CN(C)C1CCCN(C(=O)CCc2csc(N)n2)CC1 (stereo not drawn) | -10.57 |
| O=C1CNc2ncnc(Nc3cccc(Cn4cccn4)c3)c2N1 | 129.6 |
| Cc1cc(Br)oc1C(=O)N1CCC(N(C)C)CC1 | -50.6 |
| CCCNC(=O)c1ccc(NC(=O)c2cccc(OCC)c2)cc1 | 17.24 |
| NC(=O)C1CCN(Cn2nc(-c3ccccc3)oc2=O)CC1 | -3.823 |
| CN(C)C(=O)c1cccc(C[S+]([O-])CC(=O)NC2CCCC2)c1 (stereo not drawn) | 8.2 |
| CCn1cnnc1C1CCN(C(=O)c2cnc(C3CC3)s2)CC1 | -9.527 |
| CCN1CCN(C(=O)c2nc(C)n(-c3ccccc3Cl)n2)CC1 | 7.919 |
| O=S1(=O)CCCN(Cc2ccccc2OCC(F)(F)F)CC1 | 7.623 |
| CCS(=O)(=O)N1C[C@@H]2CN(Cc3cccs3)CCO[C@@H]2C1.O=C(O)C(F)(F)F | 3.582 |
| CCCS(=O)(=O)NC(C)c1cccc(-n2cccn2)c1 (stereo not drawn) | -8.996 |
| CCOC(=O)[C@H]1[C@@H](O)C(=O)N(C)C12CCN(C(=O)OCC)CC2 | 113.4 |
| CN(C)C(=O)CN1C(=O)CCC12CCN(Cc1cccs1)CC2.O=C(O)C(F)(F)F | 103.6 |
| CC(C)C(=O)NS(=O)(=O)CCc1ccccc1 | -1.365 |

| Compound | Percent Effect [%] |
| --- | --- |
| O=C(CNC(=O)C1CC1)Nc1c(F)cccc1Oc1ccccc1 | -3.554 |
| O=C(Cc1ccsc1)NCC1Cn2nnc(-c3ccoc3)c2CO1 (stereo not drawn) | -0.8336 |
| CC(=O)N1CCC2(CC1)CN(C(=O)C1CC1)c1ccc(F)cc12 | -23.77 |
| CO[C@H]1CN(S(=O)(=O)c2ccccc2F)C[C@@]12CCCO2 | 166.4 |
| CCc1nc2n(n1)CC(NCc1noc(-c3ccc(C)cc3)n1)CC2 (stereo not drawn) | 89.35 |
| Cc1ccc([C@@H]2CN(C(=O)c3ccsc3)C[C@H]2NC(=O)C2CC2)cc1 | -0.5207 |
| COc1cccc(OC2CN(C(=O)C3CCCN(C(=O)N(C)C)C3)C2)c1 (stereo not drawn) | -3.604 |
| COCCNC(=O)Cn1ccc2sc(C)cc2c1=O | 165.3 |
| Cc1nn(C)c(N2CCOCC2)c1CNC1CCN(C(C)(C)C)CC1 | -15.17 |
| CC(C)N(C)C(=O)C1=NOC2(CCN(C(=O)c3ccc(Cl)cc3)C2)C1 (stereo not drawn) | -15.34 |
| C[C@@H]1CN(Cc2ccccc2F)CC(C(N)=O)O1 (stereo partly drawn) | 1.23 |
| Cc1ccc(S(N)(=O)=O)cc1C(=O)NCC1Cc2ccccc2O1 (stereo not drawn) | 20.46 |
| CCN(Cc1noc(C(C)(C)C)n1)Cc1ccc(C#N)cc1F | -6.556 |
| CCN1CCC(CC(=O)N(C)CC(=O)c2ccc(O)cc2)CC1 | -2.698 |
| CCc1cc(N[C@@H](CC(C)C)C(N)=O)n2nc(C)c(C)c2n1 | 1.157 |
| Cc1c(C(C)NC2CCCC2)cnn1-c1ccc(F)cc1F (stereo not drawn) | 1.139 |
| Cc1ccc(CSc2nc(N)cc(NCCS(=O)(=O)N(C)C)n2)cc1 | 94.01 |
| O=C(NCc1ccccc1CN1CCCC1)Nc1nncs1 | 6.886 |
| Cc1ncc(CNC(=O)Nc2cc(C(F)(F)F)c[nH]c2=O)s1 | -11.29 |
| Cc1cnn(CC2CCCN2C(=O)c2sccc2C#N)c1 (stereo not drawn) | -6.888 |
| Cc1ccccc1C(C(=O)N(C)CCc1cnn(C)c1)N(C)C (stereo not drawn) | -25.6 |
| CCc1cc(NCc2cc3n(n2)CCCN(S(C)(=O)=O)C3)nc(C)n1 | 3.028 |
| Cn1cc(C(=O)N2CCCC(c3cnccn3)C2)cn1 (stereo not drawn) | 131 |
